# Bioassay records: PubChem, National Center for Advancing Translational Sciences (NCATS)
# KB-V1 cytotox: kills drug-selected multidrug resistant KB-V1 cells; KB-V1 MDR cells viability, CellTiter-Glo, 72 h; Potency, µM (doses to about 46.1 µM), most hits filed as cytotoxic; hit rate 3.4% among 400,000; AID 1347076; note: nearly all actives have a fitted effect of over 60% in size
#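 Readout: CellTiter-Glo luminescence, 10 min after addition. Cells: KB-V1 MDR subline, 72 h at 37 degrees C with compound. Analysis: corrected, normalized data fitted to concentration-effect curves.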
# MCF10A rerep: inducers of DNA re-replication in MCF 10A breast cells. MCF 10A DNA re-replication, Hoechst nuclear intensity, 48 h. Potency, µM (titrated, usually from 46.1 µM), most hits filed as activators. hit rate 2.9% among 350,000; note: nearly all actives have a fitted effect of over 50% in size
# ELG1 repair inh: ELG1-dependent DNA repair inhibition | HEK293T ELG1-luciferase reporter, luminescence, 16 h; DNA damage induced by 5-fluorouridine | AID 504467 | hit rate 2.3% among 330,000 | Potency, µM (top dose mostly 46.1 µM), most hits filed as inhibitors; note: nearly all actives have a fitted effect of over 55% in size
#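 HEK293T cells expressing luciferase-tagged ELG1 (2,000/well) received 5-Fluorouridine plus compound or DMSO for 16 hr at 37 °C. Luciferase was read by ONE-Glo luminescence after 30 min at room temperature.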
# SW480 rereplic: induces DNA re-replication in SW480 colon adenocarcinoma cells. Potency, µM (highest dose often 46.1 µM), usual class: activators. hit rate 1.8% among 340,000. SW480 DNA re-replication, Hoechst DNA content imaging, 48 h; note: nearly all actives have a fitted effect of over 55% in size
#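 Readout is total intensity of Hoechst-stained nuclei, excited at 405 nm and collected at 500-530 nm. Compound treatment lasted 48 hr at 37 C in 5% CO2 before staining.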
# KB-3-1 tox: KB-3-1 parental cell cytotoxicity. KB-3-1 viability, CellTiter-Glo ATP luminescence, 72 h. Potency, µM (titrated, usually from 46.1 µM), hits mostly cytotoxic. hit rate 1.4% among 400,000; note: nearly all actives have a fitted effect of over 60% in size
#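 Cytotoxicity measured as CellTiter-Glo luminescence after 72 h at 37 C. Compound titrations were pinned onto drug-naive KB-3-1 parental adenocarcinoma cells grown in DMEM with 10% FBS, and normalized data fitted to concentration-response curves.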
# Numbers stand for hits; 0 = inactive; ? = inconclusive; - = no result shown. Shown are actives, neighbours in structure and some others; about 8.1% of the full set was active somewhere. Calls come from the whole dose curve; as a rule, active = well fitted curve in the direction sought with a large enough effect; inconclusive = small, poorly fitted or top-dose-only effect, or another doubt; inactive = no such curve, though single readings can be large; an effect the other way counts as inactive or inconclusive.
SMILES,KB-V1 cytotox,MCF10A rerep,ELG1 repair inh,SW480 rereplic,KB-3-1 tox
COc1cccc(S(=O)(=O)N(C)C[C@@H]2OCc3cn(nn3)CCCC(=O)N([C@@H](C)CO)C[C@H]2C)c1,0,-,-,-,0
C=C(c1ccc2nc(NC(=O)OC)[nH]c2c1)c1cccs1,0.65µM,0.58µM,-,0.73µM,?
O=C(N/N=C/c1ccc2c(c1)OCO2)c1cccc2ccccc12,?,16.4µM,0,0,?
Cc1ccc(C(=O)C[n+]2ccc3ccccc3c2)cc1,0,0,?,0,0
CCN1CCCC1CNCc1ccc(OCc2ccc(Cl)nc2)c(OC)c1 (stereo not given),0,5.8µM,?,0,0
CCC(=O)Nc1cccc(C(=O)/C=C/c2cc(Br)ccc2OC)c1,18.4µM,2.91µM,?,3.66µM,0
Cc1nn(-c2ccccc2)c(Cl)c1/C=N/NC(N)=O,2.1µM,0,?,?,?
O=C(COc1cccc(C(F)(F)F)c1)NCC(c1ccco1)N1CCCC1 (stereo not given),0,0,0,0,0
O=C1CN(C(=O)COc2c(F)c(F)cc(F)c2F)c2ccccc2N1,0,0,0,0,0
COc1ccc(C(=O)NC(Nc2ccc(C)cc2)C(Cl)(Cl)Cl)cc1 (stereo not given),15µM,0,0,0,?
Cc1ccc[n+](CC(=O)c2ccc(Br)cc2)c1,0,0,0,?,0
O=C(OCC(=O)c1c[nH]c2ccccc12)c1ccc(F)c(S(=O)(=O)N2CCOCC2)c1,0,-,-,-,0
COc1ccccc1N1CCN(Cc2nc(N)nc(Nc3ccc(C)c(Cl)c3)n2)CC1,?,?,15µM,0,0
Cc1ccc(NC(=O)Cn2cnc3c(NCc4ccccc4)ncnc32)cc1C,0,0,0,0,0
O=S(=O)(c1ccccc1)N1N=C(c2cccs2)CC1c1ccc(F)cc1 (stereo not given),0,0,0,?,?
CCN(CC)S(=O)(=O)c1ccc(NC(=O)c2ccccc2N(C)S(C)(=O)=O)cc1,0,0,0,0,0
COc1cc(/C=C2\SC(=Nc3cccnc3)NC2=O)cc(OC)c1OC,0,3.66µM,0,0,0
COc1ccc(N2CCN(C(=S)Nc3ccccc3)CC2)cc1,0,?,0,0,0
C(COC1CC2CC1C1C2CC2OC21)OC1CC2CC1C1C2CC2OC21 (stereo not given),20.6µM,?,-,0,0
CC(=O)c1ccc(N2CCN(C(=S)Nc3ccc(Oc4ccccc4)cc3)CC2)cc1,?,?,5.8µM,0,0
CCCCNC(=O)[C@@H]1CC=C[C@@H]2CCN(Cc3ccccc3)C(=O)[C@@H]21,0,-,-,-,0
CCN1CC2=C(OC(N)=C(C#N)C2c2ccccc2)/C(=C\c2ccccc2)C1 (stereo not given),0,23µM,?,?,?
COCCCn1c(=NC(=O)c2ccc3c(c2)OCO3)c(C#N)cc2c(=O)n3cccc(C)c3nc21,-,-,0,-,-
Cc1ccc(NC(=O)COC(=O)c2cc(=O)c3ccccc3o2)cc1F,?,0,0,0,0
O=C1c2cccc3cccc(c23)C(=O)N1CC1CCN(CC(O)COc2ccc3ccccc3c2)CC1 (stereo not given),0,?,?,?,?
SMILES,KB-V1 cytotox,MCF10A rerep,ELG1 repair inh,SW480 rereplic,KB-3-1 tox
Cc1sc2ncnc(N3CCN(Cc4ccccc4)CC3)c2c1-c1ccccc1,10µM,16µM,?,0,?
O=C(OCc1ccco1)c1cccnc1,0,13µM,0,?,0
COc1ccccc1N1C(=O)c2cccnc2C1=O,0,0,0,0,0
CN(CC(=O)Nc1ccc(F)cc1)C(=O)CN1C(=O)c2cccc([N+](=O)[O-])c2C1=O,0,0,0,0,0
Cc1ccc(Sc2nc(-c3ccccc3)nnc2C(F)(F)F)cc1,0,8.2µM,0,?,0
CCC(COC)Oc1cc(NCc2ccccc2)c2ncn(C(C)C)c2c1 (stereo not given),0,?,18µM,?,0
Cc1ncc(COCc2ccccc2)c(CO)c1OCc1ccccc1,18µM,0,-,0,0
O=C(COc1nsnc1N1CCOCC1)N/N=C/c1ccccc1O,?,?,?,18.4µM,0
COc1cc(/C=C/C(=O)Nc2cccc(S(=O)(=O)N3CCOCC3)c2)ccc1OCC#N,0,0,?,0,0
OC[C@H]1O[C@@H](n2cnc3c(NCc4ccco4)ncnc32)[C@H](O)[C@@H]1O,0,?,-,?,16.4µM
CC(C)(C)NC(=O)N1CCC(C(=O)O)CC1,0,-,-,-,0
CCOC(=O)N1CCN(C(=O)c2ccc(CSc3ccc(Cl)cc3)cc2)CC1,0,0,?,0,0
COc1cccc(C2CC(=O)Nc3c2c(=O)n(C)c2ncnn32)c1OC (stereo not given),0,-,-,-,0
O=C(C1=C(Nc2ccccc2)c2ccccc2S(=O)(=O)N1)c1ccccc1,0,?,16µM,0,0
Cc1cc(C)nc(SCC(=O)Nc2ccnc3ccccc23)n1,4.61µM,0,?,0,3.66µM
O=C1CC2c3ccccc3C1C1C(=O)N(CCc3ccccc3)C(=O)C21 (stereo not given),0,0,0,0,0
O=C(Nc1ccccc1N1CCCC1)C1CCN(S(=O)(=O)c2ccccc2C(F)(F)F)CC1,?,0,?,0,0
CC1CCCN(C(=O)CSc2nnc3n(C4CCCC4)c(=O)c4ccccc4n23)C1 (stereo not given),0,0,9.2µM,0,0
COc1ccc(NC(=O)Nc2nnc(N3CCCCCC3)s2)c(OC)c1,0,-,-,-,0
CCn1c(C)cc(C(=O)COC(=O)c2ccccc2[N+](=O)[O-])c1C,25.9µM,0,?,0,0
Cc1cc(C)n(C(=O)/C(C#N)=N/Nc2cc(Cl)cc(Cl)c2)n1,?,?,16.4µM,0,0
COc1cc(/C=C/C(=O)OCC(=O)NC2CCCCCCC2)ccc1O,?,0,0,0,0
CCn1cc(C(=O)NCCc2ccc(Cl)cc2)c(=O)c2cc(S(=O)(=O)N(C)C)ccc21,0,0,0,0,?
COc1ccc(C2CC(c3cccc(Br)c3)=NN2c2ccc(S(N)(=O)=O)cc2)cc1 (stereo not given),?,?,0,?,?
CCOC(=O)c1c(C)[nH]c(C(=O)COC(=O)C2CC(=O)N(Cc3ccccc3)C2)c1C (stereo not given),3.3µM,0,0,0,0
SMILES,KB-V1 cytotox,MCF10A rerep,ELG1 repair inh,SW480 rereplic,KB-3-1 tox
CC(C)(C)c1ccc(OCCCNC2CCCC2)cc1,?,16µM,0,?,?
CCC(=O)N/C(N)=N/c1nc(C)c2cc(C)c(C)cc2n1,0,0,0,?,0
COC(=O)c1ccc(COc2ccc(/C=N/NC(N)=S)cc2)o1,?,?,15µM,0,0
O=C(c1cc(-c2ccccc2)nc2ccccc12)N1CCN(c2ccccc2O)CC1,0,0,13µM,0,0
CCOc1ccc(CN(C)C(=O)CCc2ccc(S(=O)(=O)N3CCCCCC3)cc2)cc1,?,0,7.9µM,0,?
Cn1nnnc1SCCCNCc1cc(Cl)ccc1OCc1ccccc1F,0,-,-,-,0
